Here are results for 5 compounds from PubChem BioAssay.

Results filed as inconclusive are left out. Activity calls are given as the source filed them.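 Rule for the calls, unless noted: active = inhibition over a set limit, the all-compound mean plus 3 SD, in both replicate runs; inconclusive = over that limit in just one replicate run; inactive = at or under that limit in both runs.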

A short description of assay [1]: Her2 expression decrease, cell viability multiplex – SKBR3 breast tumor cells, AlphaScreen, ATP viability, primary screen (AID 461;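 active = Her2 level under about 52% in both replicate screens, with viability over 70% of control, limit read from the data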;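 for Her2 level: lower value means less Her2 protein in the cells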;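 for viability: percent of carrier control wells set as 100% viability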). To be noted: SKBR3 Her2 protein level, 18-24 h, measured here: SKBR3 viability, ATP luminescence, at 10 µM.
For assay [2], the target named is Receptor tyrosine-protein kinase erbB-2 (Homo sapiens) (UniProt P04626). The assay is described as above. To be noted: 18-24 h, at 10 µM, stronger effect = lower value.
Assay [3] is described as follows: reduced viability of SK-BR-3 breast cancer cells – cell-based, 24 h, human, pilot screen (AID 572;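 active = viability at or below 10% of carrier control in both of two separate runs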;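 note: compound exposure lasted between 18 and 24 h rather than exactly 24 h; 100% = carrier-treated control wells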). To be noted: SK-BR-3 viability, CellTiter-Glo luminescence, at 10 µM, stronger effect = lower value. (Cellular ATP, detected with luciferase, serves as a proxy for viable cell number.)
A short description of assay [4]: HUVEC growth inhibition – cell-based, human, primary screen (AID 575;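 active = viability at or below 30% in both replicate assays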;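 note: 100% = median of untreated cell wells with 0.1% DMSO on each plate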). To be noted: HUVEC proliferation, CellTiter-Glo luminescence, 72 h; at 10 µM; stronger effect = lower value.
A short description of assay [5]: H69AR cell proliferation blockers – human, duplicate replicates, primary screen (AID 580;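 active = viability at or under a set limit in both replicates, limit being median viability minus 3 SD, cut at about 48% in these data, passing the limit was not always enough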;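 note: 100% = mean luminescence of untreated wells and 0% = no signal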). The note with it: H69AR lung tumor cells viability, ATP luminescence, 72 h; at 10 µM; stronger effect = lower value.
Assay [6] in a line: MRP1 drug-resistance reversers in H69AR cells – cell-based, doxorubicin co-treatment, pilot screen (AID 601;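 active = viability loss from added drug above about 55%, and viability with drug at most 40%, in both replicates, limit read from the data, passing the limit was not always enough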). The note with it: CellTiter-Glo, 72 h, at 10 µM; for differential viability (reversal): stronger effect = higher value.
Assay [7] is described as follows: yeast transport mutant growth inhibition pilot in 384-well plates, post-Golgi transport modulator project (AID 636; in the data active = inhibition above about 31%). The note with it: absorbance 615 nm, about 18 h, stronger effect = higher value.
Assay [8] can be described thus: growth suppression of yeast trafficking mutant, preliminary HTS, modulators of trafficking downstream of Golgi apparatus project, 1536-format plate, OD 615 nm (AID 637; in the data active = inhibition above about 30%). The note with it: yeast transport mutant growth, absorbance 615 nm, 18 h; stronger effect = higher value.
Assay [9] can be described thus: S. cerevisiae growth inhibition in permissive medium (OD615), pilot counter-assay for S. cerevisiae lifespan shortening project, permissive growth control (AID 705;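 active = growth inhibition above 25% in both replicates, a cutoff set 3 SD above the mean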). To be noted: OD615, 24 h, at 10 µM, stronger effect = higher value.
Assay [10] in a line: S. cerevisiae growth inhibition in restrictive medium, OD615, pilot screen, restrictive growth control, yeast lifespan reduction project (AID 706;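 active = growth inhibition above a set limit, 3 SD over mean compound inhibition, in both replicates, cut at about 43% in these data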;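 note: modified DeaD lifespan yeast strain shifted to restrictive glucose medium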). The note with it: OD615, 48 h, at 10 µM, stronger effect = higher value.
Assay [11] is described as follows: doxorubicin toxicity protection in MRP-1 cells – H69AR cells, CellTiter-Glo, duplicate, MRP-1 activator project, pilot screen (AID 807;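 active = viability increase at or above a cutoff of the median across tested compounds plus 3 SD, cut at about 8.5% in these data, passing the limit was not always enough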;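 note: compound pretreatment 18-22 h then 72 h combined with doxorubicin; 0% = doxorubicin alone and 100% = vehicle without doxorubicin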). To be noted: H69AR viability with doxorubicin, CellTiter-Glo luminescence; at 10 µM; stronger effect = higher value.
Assay [12] can be described thus: viability of HCT116 without oncogenic beta-catenin – human colon tumor cells, pilot screen (AID 823;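 active = cell viability at or below a set limit in both duplicate runs, the limit being the all-compound median minus 4 SD, cut at about 23% in these data, passing the limit was not always enough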;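 note: 0% = wells killed by 20 µM Hyamine and 100% = untreated DMSO cell wells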). The note with it: HCT116 beta-catenin knockout viability, CellTiter-Glo, 60 h; at 10 µM; stronger effect = lower value.
The nature of assay [13]: viability of PTEN-null HCT116 cells – cell-based, HCT116 clonal line, CellTiter-Glo, pilot screen (AID 824;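 active = viability at or below 27.92% in each of two runs, the all-compound median minus 4 SD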;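 note: 0% = 20 µM Hyamine control and 100% = vehicle cell control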). To be noted: HCT116 PTEN-deleted viability, 60 h, at 10 µM, stronger effect = lower value.
A short description of assay [14]: RAM pathway blockade in budding yeast – dse1pr::URA3 reporter, 5-FOA selection, pilot screen (AID 869).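 Note: 0% = DMSO wells with no growth and 100% = 10 µM 1-NA-PP1 with full growth; RAM network block rescues cells from 5-FOA so hits raise OD615 growth.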 To be noted: S. cerevisiae dse1pr::URA3 5-FOA growth, OD615, 2 d; at 10 µM; stronger effect = higher value; strain carries analog-sensitive mutant Cbk1 kinase.
Assay [15] is described as follows: RAM signaling pathway blockade in yeast – S. cerevisiae, Pdr1DBD-CYC8 efflux-inhibited sensitized strain, primary screen (AID 1298;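 active = RAM network inhibition above 8.4% in each of two replicates, 3 SD over the compound average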;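 note: 0% = DMSO untreated cells without growth and 100% = 10 µM 1-NA-PP1 full growth; higher means more yeast growth rescued from 5-FOA killing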). The note with it: S. cerevisiae cbk1-as DSE1-URA3 strain, 5-FOA growth OD615, 2 d; at 50 µM; stronger effect = higher value.
The mark [16] stands for this setting: H69AR cells + 2 uM doxorubicin, measured here: viability with 2 uM doxorubicin, stronger effect = lower value.
[17] abbreviates: H69AR cells, compound alone cytotoxicity.

Receptor tyrosine-protein kinase erbB-2 (Homo sapiens), sequence (P04626 whole entry, looked up): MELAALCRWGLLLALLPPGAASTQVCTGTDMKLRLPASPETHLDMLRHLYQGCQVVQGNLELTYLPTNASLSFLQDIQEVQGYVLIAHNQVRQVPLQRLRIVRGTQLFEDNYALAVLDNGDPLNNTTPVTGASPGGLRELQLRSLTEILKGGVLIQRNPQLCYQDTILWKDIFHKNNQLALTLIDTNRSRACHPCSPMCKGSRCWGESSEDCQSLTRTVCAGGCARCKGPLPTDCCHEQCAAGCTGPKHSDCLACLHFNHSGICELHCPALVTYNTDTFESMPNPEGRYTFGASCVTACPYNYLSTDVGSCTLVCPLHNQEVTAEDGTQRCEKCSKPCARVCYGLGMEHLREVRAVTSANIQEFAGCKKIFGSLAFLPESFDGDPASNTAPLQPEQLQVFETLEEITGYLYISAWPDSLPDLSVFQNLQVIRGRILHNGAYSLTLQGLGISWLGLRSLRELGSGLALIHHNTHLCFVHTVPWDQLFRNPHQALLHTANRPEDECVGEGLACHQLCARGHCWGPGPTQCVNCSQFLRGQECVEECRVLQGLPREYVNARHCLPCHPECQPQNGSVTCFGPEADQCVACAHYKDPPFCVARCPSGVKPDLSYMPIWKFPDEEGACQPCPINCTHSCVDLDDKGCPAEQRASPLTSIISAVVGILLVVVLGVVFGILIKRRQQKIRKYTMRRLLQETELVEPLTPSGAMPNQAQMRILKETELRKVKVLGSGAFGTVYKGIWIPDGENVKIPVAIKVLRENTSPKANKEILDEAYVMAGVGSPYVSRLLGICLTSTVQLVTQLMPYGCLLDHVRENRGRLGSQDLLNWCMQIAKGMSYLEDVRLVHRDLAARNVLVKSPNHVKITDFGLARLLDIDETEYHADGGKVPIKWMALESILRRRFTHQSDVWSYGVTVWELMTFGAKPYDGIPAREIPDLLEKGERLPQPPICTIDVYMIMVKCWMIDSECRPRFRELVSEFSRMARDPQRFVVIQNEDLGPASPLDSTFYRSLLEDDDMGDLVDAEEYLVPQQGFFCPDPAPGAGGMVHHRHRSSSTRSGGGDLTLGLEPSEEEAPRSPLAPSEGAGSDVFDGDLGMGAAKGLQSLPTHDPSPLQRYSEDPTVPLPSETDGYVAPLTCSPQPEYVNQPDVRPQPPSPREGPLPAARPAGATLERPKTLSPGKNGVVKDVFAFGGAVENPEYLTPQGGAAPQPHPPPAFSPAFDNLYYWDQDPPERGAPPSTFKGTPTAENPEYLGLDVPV

With `CCOC(=O)c1sc(NC(=O)c2noc3c2CCCC3)c(C(=O)OCC)c1C`, the viability in assay [1] is 69.5%; in assay [3] it was 69.5% (inactive); in [4] it was 85% (inactive); in [5] it was 67.8% (inactive); in assay [6] (setting [16]), 81%; in assay [6] (setting [17]), 67.8%. For the same compound, the viability was 55.2% (inactive) in assay [12] and 55.8% (inactive) in assay [13]. Further, the Her2 level in assay [2] is 83% (inactive). Moreover, the differential viability (reversal) in assay [6] (H69AR cells + 2 uM doxorubicin) is -13.2% (inactive). Further, the results for the inhibition in assay [7], in assay [8] and in assay [14] were 1.41% (inactive), -4.17% (inactive) and 0.47% (inactive), respectively. Moreover, the growth inhibition was -0.315% (inactive) in assay [9] and -5.25% (inactive) in assay [10]. The viability increase in assay [11] was -3.88% (inactive). For the same compound, the RAM network inhibition in assay [15] is 2.96% (inactive).
`CCOC(=O)C(CC)n1nc(C)n2c(cc3sccc32)c1=O` (stereo not given): the viability is 114% in [1]; 114% (inactive) in [3]; 110% (inactive) in [4]; 85.1% (inactive) in assay [5]; 84.2% in assay [6] (setting [16]); 85.1% in assay [6] (setting [17]). Further, the viability in [12] was 99.8% (inactive); in assay [13], 95.2% (inactive). Moreover, the Her2 level in assay [2] is 102% (inactive). Further, in assay [6] (H69AR cells + 2 uM doxorubicin), the differential viability (reversal) was 0.895% (inactive). In addition, the inhibition is -5.87% (inactive) in assay [7], 1% (inactive) in [8] and -1.04% (inactive) in [14]. For the same compound, the growth inhibition in assay [9] is -5.97% (inactive); in assay [10] it was 1.69% (inactive). Further, in assay [11], the viability increase was -2.34% (inactive). For the same compound, the RAM network inhibition in assay [15] is 2.14% (inactive).
As to `O=C(Nc1cnn(Cc2ccc(Cl)cc2Cl)c1)c1noc2c1CCCC2`, the viability in assay [1] is 94.5%; in assay [3], 94.5% (inactive); in assay [4], 71.8% (inactive); in assay [5], 88.2% (inactive); in assay [6] (setting [16]), 85.6%; in assay [6] (setting [17]), 88.2%. Besides, the figures for the viability in [12] and in assay [13] were 94.7% (inactive) and 82.7% (inactive), respectively. In addition, in assay [2], the Her2 level is 91.5% (inactive). Moreover, the differential viability (reversal) in assay [6] (H69AR cells + 2 uM doxorubicin) was 2.57% (inactive). Further, the inhibition in [7] is -0.13% (inactive); in [8] it was -3.17% (inactive); in assay [14], 0.895% (inactive). For the same compound, the growth inhibition in assay [9] was 2.94% (inactive); in assay [10], -1.65% (inactive). In addition, the viability increase in [11] was -0.32% (inactive). In assay [15], the RAM network inhibition was 4.07% (inactive).
As to `O=C1C/C(=C/NCc2ccccc2)C(=O)N1`, the viability is 93% in assay [1]; 93% (inactive) in [3]; 95.5% (inactive) in assay [4]; 97.2% (inactive) in assay [5]; 102% in assay [6] (setting [16]); 97.2% in [6] (setting [17]). For the same compound, the viability in assay [12] is 99.7% (inactive); in assay [13] it was 102% (inactive). Further, in assay [2], the Her2 level is 111% (inactive). Also, in [6] (H69AR cells + 2 uM doxorubicin), the differential viability (reversal) is -4.96% (inactive). In addition, the inhibition was 2.08% (inactive) in assay [7], -9% (inactive) in assay [8] and 1.04% (inactive) in [14]. Also, the growth inhibition in assay [9] was -6.49% (inactive); in assay [10], 0.205% (inactive). In assay [11], the viability increase was 0.43% (inactive). Moreover, in [15], the RAM network inhibition is 2.77% (inactive).
Consider `Nc1nc2n(n1)C(c1cccc(Br)c1)CC(c1ccccc1)N2` (stereo not given), for which the viability is 93.5% in assay [1]; 93.5% (inactive) in assay [3]; 82% (inactive) in assay [4]; 88.8% (inactive) in [5]; 98.7% in assay [6] (setting [16]); 88.8% in [6] (setting [17]). The viability in [12] is 97.1% (inactive); in assay [13] it was 86% (inactive). The Her2 level in [2] is 103% (inactive). For the same compound, in assay [6] (H69AR cells + 2 uM doxorubicin), the differential viability (reversal) was -9.83% (inactive). For the same compound, the inhibition in assay [7] is -3.33% (inactive); in assay [8], 0.83% (inactive); in assay [14], 1.22% (inactive). Besides, the figures for the growth inhibition in assay [9] and in assay [10] were -6.41% (inactive) and 12.7% (inactive), respectively. Besides, the viability increase in [11] was -1.81% (inactive). Besides, the RAM network inhibition in assay [15] was 12.1% (inactive).

The viability is a read-out of living cells in per cent, often relative to untreated cells. As usually defined, the inhibition is the relative decrease from the control value, in per cent.
